Assay outcomes deposited in PubChem BioAssay by National Center for Advancing Translational Sciences (NCATS).
The sample as a whole holds a higher share of hits than the screen did.
Tb PYK inh: inhibitors of Trypanosoma brucei pyruvate kinase; Q57TT1; TbPYK enzyme, Kinase-Glo Plus ATP luminescence, 45 min; Potency, µM (doses to about 76.8 µM), for the others: top-dose activity, negative = inhibition, hits mostly inhibitors; 410,000 tested, 0.12% active; AID 624173; also: potency is read from the fitted curve at half-maximal effect; % is scaled to controls: 0 for no effect and ±100 for the full control effect; nearly all actives have a fitted effect of over 50% in size
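Readout: single end-point luminescence (Kinase-Glo Plus, 10 min). Reaction conditions were TbPYK/substrate plus 130 uM ADP, 45 min at RT, pH 7.2 TEA buffer. No-enzyme wells served as controls, and data were normalized before concentration-response fitting.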
Shiga inhibitor: blocks Shiga toxin action in Vero cells. inhibition, % at 38.7 µM. Vero cells, Shiga toxin protein synthesis inhibition reporter. 290,000 tested, 9.2% active; in the data active = inhibition mostly above about 28%, no sharp cut-off; inactive = mostly below about 43%; also: 0% is about no effect
CHX counter: counter-screen for Shiga toxin inhibitors: cycloheximide protein synthesis inhibition | max response, % | 300,000 tested, 12% active | cell reporter, cycloheximide protein synthesis inhibition counterscreen | AID 2314; in the data active = max response mostly above about 13%, no sharp cut-off; inactive = mostly below about 14%; also: read at 38.3 µM for the half of the compounds with a filed dose; 0% is about no effect
FBPA Giardia inh: blocks Giardia fructose-bisphosphate aldolase activity. 290,000 tested, 0.71% active. A8B2U2. Potency, µM (series often up to 59.6 µM), inactives show at the top dose activity, negative = inhibition, most hits filed as inhibitors. purified Giardia FBPA. AID 2451; also: potency is read from the fitted curve at half-maximal effect; % is scaled to controls: 0 for no effect and ±100 for the full control effect; nearly all actives have a fitted effect of over 55% in size
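Giardia FBPA (40 nM reagent) was preincubated 10 min at RT with compound (up to 57.5 uM final), then substrate plus GAPDH/TPI/NAD/arsenate coupling system with diaphorase/resazurin was added; resorufin fluorescence (525/598 nm) was read after 20 min.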
Sm TGR inh: blocks Schistosoma mansoni thioredoxin glutathione reductase. purified TGR, DTNB reduction, TNB absorbance 405 nm. Potency, µM (top dose mostly 114 µM), inactives show at the top dose activity change, negative = inhibition, actives largely listed as inhibitors. 360,000 tested, 3% active. AID 485364; also: potency is read from the fitted curve at half-maximal effect; % is scaled to controls: 0 for no effect and ±100 for the full control effect; nearly all actives have a fitted effect of over 60% in size
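TGR 20 nM + NADPH 100 uM (dispensed conc.), cpd preinc 15 min RT; start with NADPH (500 uM addition) then DTNB (15 mM addition). Kinetic TNB absorbance, 405 nm filter. Four-parameter Hill fit across titration.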
LmPK inhibitor: inhibitors of Leishmania mexicana pyruvate kinase. purified LmPK, Kinase-Glo ATP luminescence, 1 h. Potency, µM (series often up to 57.5 µM), for inactives: at the top dose activity change, negative = inhibition, most hits filed as inhibitors. 290,000 tested, 0.37% active. AID 1721; also: potency is read from the fitted curve at half-maximal effect; % is scaled to controls: 0 for no effect and ±100 for the full control effect
Target sequence (Q27686 whole entry, looked up): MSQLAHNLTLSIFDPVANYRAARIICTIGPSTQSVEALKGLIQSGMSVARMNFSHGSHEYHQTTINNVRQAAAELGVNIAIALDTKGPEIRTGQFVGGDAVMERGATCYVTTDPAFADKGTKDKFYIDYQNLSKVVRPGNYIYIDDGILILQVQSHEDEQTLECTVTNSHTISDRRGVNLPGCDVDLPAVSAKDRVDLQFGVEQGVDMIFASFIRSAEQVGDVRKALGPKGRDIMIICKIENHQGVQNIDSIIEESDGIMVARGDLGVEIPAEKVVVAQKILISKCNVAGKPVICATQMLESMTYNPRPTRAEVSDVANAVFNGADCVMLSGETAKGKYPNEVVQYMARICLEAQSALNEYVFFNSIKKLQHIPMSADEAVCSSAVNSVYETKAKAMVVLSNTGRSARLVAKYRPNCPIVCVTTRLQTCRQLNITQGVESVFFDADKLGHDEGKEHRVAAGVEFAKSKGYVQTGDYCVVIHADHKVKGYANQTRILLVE
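0.1 nM LmPK, 0.5 mM PEP, 0.1 mM ADP; 50 mM imidazole pH 7.2, 7 mM MgCl2, 50 mM KCl; 1 h RT. Kinase-Glo luminescence readout, normalized to no-enzyme (full inhibition) and uninhibited wells.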
The depositor's hits bear a star; ? = inconclusive; / = no result given; + = active, no number; [ ] = another dose, or the depositor's remark. Unless noted, calls follow the shape of the dose curve; as a rule, active = well fitted curve in the direction sought with a large enough effect; inconclusive = small, poorly fitted or top-dose-only effect, or another doubt; inactive = no such curve, though single readings can be large; an effect the other way counts as inactive or inconclusive.

SMILES	Tb PYK inh	Shiga inhibitor	CHX counter	FBPA Giardia inh	Sm TGR inh	LmPK inhibitor
O=C(O)c1ccc(NC(=S)NC(=O)c2ccc(-c3ccccc3)cc2)cc1	-11%	48	45*	-14%	?	-6%
O=C(Nc1ccccc1F)c1ccc(CSc2ncccn2)cc1	-10%	86*	30*	-5%	-9%	16µM*
CCOC(=O)c1ccc(NC(=O)CN2Cc3ccccc3C2=O)cc1	-2%	/	/	/	-3%	/
O=C(NCCCn1cccn1)c1cc(COc2ccccc2)on1	4%	/	/	/	/	/
O=C(NCCCN1CCOCC1)c1cc(S(=O)(=O)N2CCCCC2)ccc1Cl	5%	/	/	/	/	/
COc1cc(OC)c(NC(=O)c2cn(C3CCCC3)c(=O)c3c2c2ccccc2n3C)cc1Cl	-4%	/	/	/	6%	/
O=C(O)COCc1nc2ccccc2s1	-12%	-7	-3	4%	-2%	-3%
COc1ccc(Cl)cc1CNCCSc1nnnn1-c1ccccc1	-9%	/	/	/	-2%	/
Cc1cccc(NC(=S)Nc2ccccn2)c1	-7%	62*	33*	-15%	?	-4%
CCOC(=O)c1cnn2c(C)cc(-c3ccc(F)cc3)nc12	-8%	53	33*	0%	-9%	1%
COc1ccc(-c2nc(CSCC(=O)N3CCC(C(N)=O)CC3)c(C)o2)cc1OC	1%	-15	-4	0%	-30%	-2%
O=C(Nc1ccccc1)OC1CC2CC1C1CCCC21 (stereo unspecified)	-12%	94*	51*	-7%	-2%	4%
Cc1cc(N2CCOCC2)n2ncc(-c3ccc(Cl)cc3)c2n1	-3%	120*	75*	-5%	10%	4%
c1ccc(-c2noc(-c3ccccc3-c3ccccc3)n2)cc1	3%	6	15	3%	-10%	2%
CCOC(=O)C1CCCN(C(=O)CSc2nc(C)cc(C)n2)C1 (stereo unspecified)	2%	-9	-7	-4%	-19%	0%
O=C(Nc1ccccn1)c1sc2cccc(F)c2c1Cl	-1%	11	14	3%	-3%	1%
COc1ccc(-c2ccc(CCC(=O)O)n2-c2ccc(Cl)cc2C)cc1	-12%	/	/	/	40µM*	/
COc1ccc(S(=O)(=O)N(C)c2ccc(C(=O)N3CCCCC3)cc2)cc1	0%	-14	-2	10%	-8%	0%
CN(C(=O)C1CCOC1)c1nnc(-c2cnccn2)s1 (stereo unspecified)	7%	19	16*	-2%	17%	0%
Cc1ccccc1Cn1c(CN2CCC(C(=O)NCc3cccnc3)CC2)cc2ccccc21	0%	/	/	/	12%	/
CCOC(=O)c1cnc(SCC(C)C)nc1N	0%	+	52*	10%	-2%	-5%
Cc1ccccc1/C=N/NC(=O)Cn1cnc([N+](=O)[O-])n1	-11%	-12	-2	-9%	0%	4%
c1coc(-c2nc3nc4ccccc4nc3n2CC2CCCO2)c1 (stereo unspecified)	-1%	-1	-7	?	50µM*	9%
Cc1c(NS(=O)(=O)c2ccccc2)cc(Cl)c(O)c1C	-4%	13	3	?	3.5µM*	2%
CSc1ccc(/C=N/n2c(C)nc3ccccc3c2=O)cc1	1%	30	23*	4%	3%	0%
S=c1[nH]nc(COc2ccc(Cl)cc2)n1-c1ccccc1	8.9µM*	/	-4	16%	-17%	?
CN(C)c1ccc(C(CNC(=O)c2ccc(C(C)(C)C)cc2)N2CCCC2)cc1 (stereo unspecified)	2%	/	/	/	-4%	/
CC(C)CN1CCC2(CC1)CCN(C(=O)c1csnn1)CC2	0%	/	/	?	/	/
COc1ccc(CNC(=O)CCS(=O)(=O)c2ccc3c(c2)NC(=O)CS3)cc1	3%	-4	-3	-4%	13µM*	0%
O=C(Nc1ccccc1)Nn1cnnc1	1%	-7	-4	8%	2%	5%
